This is part of a sample that, as a whole, favours compounds with a hit. Of some 83,000 tested, about 20% had one in any assay.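 The endpoint reported here, percent growth, reads 100 for growth as untreated, 0 for no net growth and -100 for all cells dead.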 Values without a mark were called inactive. Calls of active or inactive are those of the source. How the source made its calls: active means growth percent below 10; inactive means the rest.
Experiments:
Assay in all cases: NCI-60 one-dose screen, 48 h (100 = growth as untreated, 0 = no growth, -100 = all killed)
A549/ATCC NSCLC = details: 10 µM unless noted
DU-145 prostate = details: 10 µM unless noted
K-562 leukemia = details: 10 µM unless noted
RXF 393 renal = details: 10 µM unless noted
UACC-257 melanoma = details: 10 µM unless noted
HCT-15 colon = details: 10 µM
HT29 colon = details: 10 µM unless noted
LOX IMVI melanoma = details: 10 µM unless noted
SN12C renal = details: 10 µM unless noted
A498 renal = details: 10 µM unless noted
HL-60(TB) leukemia = details: 10 µM unless noted
MOLT-4 leukemia = details: 10 µM
OVCAR-8 ovarian = details: 10 µM unless noted
OVCAR-4 ovarian = details: 10 µM unless noted
SK-OV-3 ovarian = details: 10 µM unless noted
HS 578T breast = details: 10 µM unless noted
BT-549 breast = details: 10 µM
HCC-2998 colon = details: 10 µM unless noted
SF-295 CNS = details: 10 µM unless noted
CAKI-1 renal = details: 10 µM unless noted

Row | Structure (SMILES) | growth (A549/ATCC NSCLC) [%] | growth (DU-145 prostate) [%] | growth (K-562 leukemia) | growth (RXF 393 renal) [%] | growth (UACC-257 melanoma) [%] | growth (HCT-15 colon) [%] | growth (HT29 colon) [%] | growth (LOX IMVI melanoma) [%] | growth (SN12C renal) [%] | growth (A498 renal) [%] | growth (HL-60(TB) leukemia) | growth (MOLT-4 leukemia) [%] | growth (OVCAR-8 ovarian) [%] | growth (OVCAR-4 ovarian) [%] | growth (SK-OV-3 ovarian) [%] | growth (HS 578T breast) [%] | growth (BT-549 breast) [%] | growth (HCC-2998 colon) [%] | growth (SF-295 CNS) [%] | growth (CAKI-1 renal) [%]
1 | CCC1CN1P(=O)(OCCOC)N1CC1CC (stereo unspecified) | 101 | 110 | 109% | 110 | 96.7 | 99.4 | 104 | 105 | 101 | 119 | 119% | 108 | 105 | 109 | 118 | 114 | 106 | 104 |  | 
2 | COc1ccc(C2SCC(=O)Nc3c2c(C)nn3-c2nc3ccc(C)cc3s2)cc1O (stereo unspecified) | 29.3 | 73.5 | 9.45% (active) | 50.2 | 70.1 | 23.9 | 10.5 | 36.9 | 49.6 | 40.9 | 3.8% (active) | 18.2 | 50.7 | 72.7 | 44.2 | 42.2 |  | 54.2 | 32.4 | 31.1
3 | CCOCC1(CCc2ccccc2)C(=O)NC(=S)NC1=O | 97.8 | 109 | 105% | 117 | 94.5 | 107 | 108 | 94.9 | 100 | 96.9 | 99.4% | 91.8 | 107 | 120 | 112 | 106 | 105 |  | 111 | 99.9

Source: PubChem BioAssay (NCI)
